Measurements as given in PubChem BioAssay (NCI).
The panel holds about 83,000 compounds, 20% with a hit somewhere; the sample as a whole holds those more often.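 96-well plates, one dose, 48 hours. Percent growth reported; active if below 10.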 Calls of active or inactive are those of the source.

Legend:
Test in all cases: NCI-60 one-dose screen, 48 h (100 = growth as untreated, 0 = no growth, -100 = all killed)
Conditions in all cases: 10 µM unless noted
NCI-H23 lung = system: NCI-H23 lung
NCI-H226 lung = system: NCI-H226 lung
NCI-H322M lung = system: NCI-H322M lung
HOP-62 NSCLC = system: HOP-62 NSCLC
NCI-H460 lung = system: NCI-H460 lung
HOP-92 NSCLC = system: HOP-92 NSCLC
NCI-H522 lung = system: NCI-H522 lung
A549/ATCC NSCLC = system: A549/ATCC NSCLC
786-0 renal = system: 786-0 renal
COLO 205 colon = system: COLO 205 colon

Measured: growth

c1ccc([P+](CCC[P+](c2ccccc2)(c2ccccc2)c2ccccc2)(c2ccccc2)c2ccccc2)cc1
inactive: NCI-H23 lung 89% | NCI-H226 lung 101% | NCI-H322M lung 79.5% | HOP-62 NSCLC 75.3% | NCI-H460 lung 77.6% | HOP-92 NSCLC 20.1% | NCI-H522 lung 43.1% | A549/ATCC NSCLC 86.9% | 786-0 renal 92.5% | COLO 205 colon 45.4%

COc1ccc(C(=O)/C=C/c2ccc(/C=C/c3cc(OC)c(OC)c(OC)c3)cc2)cc1
inactive: NCI-H23 lung 43.5% | NCI-H226 lung 72.4% | NCI-H322M lung 64.8% | HOP-62 NSCLC 71% | NCI-H460 lung 59.6% | HOP-92 NSCLC 51.9% | A549/ATCC NSCLC 36.3% | 786-0 renal 67.7% | COLO 205 colon 68.1%
active: NCI-H522 lung 5.55%

O=[N+]([O-])c1cccc(-c2cc(-c3cc(Br)ccc3O)[nH]n2)c1
active: NCI-H460 lung 7.48% | HOP-92 NSCLC 4.45%
inactive: NCI-H23 lung 28.5% | NCI-H226 lung 52.6% | NCI-H322M lung 24.4% | HOP-62 NSCLC 25.2% | NCI-H522 lung 15.1% | A549/ATCC NSCLC 21.7% | 786-0 renal 27.2% | COLO 205 colon 17.6%

Oc1ccc(Cl)cc1-c1cc(-c2ccc(Cl)cc2)n[nH]1
inactive: NCI-H23 lung 49.8% | NCI-H226 lung 64.4% | NCI-H322M lung 55.5% | HOP-62 NSCLC 55.9% | NCI-H460 lung 40.4% | HOP-92 NSCLC 42.9% | NCI-H522 lung 47.5% | A549/ATCC NSCLC 49.3% | 786-0 renal 84.6% | COLO 205 colon 73.7%

Cc1ccc(Cn2c(-c3cccs3)nc3ccccc32)cc1
inactive: NCI-H23 lung 96.2% | NCI-H226 lung 77.3% | NCI-H322M lung 92% | HOP-62 NSCLC 105% | NCI-H460 lung 88% | HOP-92 NSCLC 72.5% | NCI-H522 lung 85.1% | A549/ATCC NSCLC 74.2% | 786-0 renal 99% | COLO 205 colon 110%

COC(=O)CC/C(C)=N\Nc1ccc([N+](=O)[O-])cc1
inactive: NCI-H23 lung 95.8% | NCI-H226 lung 76.3% | NCI-H322M lung 76.5% | HOP-62 NSCLC 59.7% | NCI-H460 lung 24.8% | HOP-92 NSCLC 92.7% | NCI-H522 lung 38.4% | A549/ATCC NSCLC 24.6% | 786-0 renal 75.4% | COLO 205 colon 54%

O=S=Nc1ccc([N+](=O)[O-])cc1
inactive: NCI-H23 lung 95% | NCI-H226 lung 108% | NCI-H322M lung 95% | HOP-62 NSCLC 89.6% | NCI-H460 lung 102% | HOP-92 NSCLC 107% | NCI-H522 lung 81.5% | A549/ATCC NSCLC 78.8% | 786-0 renal 92.1% | COLO 205 colon 106%

C#CCN1C(=O)/C(=c2\sc3n(c2=O)C2C(NN=3)N(CC)C(=O)N2CC)c2ccccc21 (stereo not given)
active: HOP-62 NSCLC -4.91% | NCI-H460 lung 5.2% | COLO 205 colon -12.2%
inactive: NCI-H23 lung 18.5% | NCI-H226 lung 98% | NCI-H322M lung 44.3% | HOP-92 NSCLC 58.1% | NCI-H522 lung 25% | A549/ATCC NSCLC 23.3% | 786-0 renal 12%

Cc1oc2nc[nH]c(=O)c2c1C(=O)/C=C/c1ccc(Cl)cc1Cl
inactive: NCI-H23 lung 90% | NCI-H226 lung 107% | NCI-H322M lung 92.4% | HOP-62 NSCLC 92.6% | NCI-H460 lung 93.4% | HOP-92 NSCLC 95.5% | NCI-H522 lung 39.1% | A549/ATCC NSCLC 78.7% | 786-0 renal 83.8% | COLO 205 colon 107%

O=C(CN1CCN(c2cc3c(cc2F)c(=O)c(C(=O)O)cn3C2CC2)CC1)Nc1ccc(C(=O)/C=C/c2ccc(Cl)cc2)cc1
inactive: NCI-H23 lung 105% | NCI-H226 lung 92.5% | NCI-H322M lung 111% | HOP-62 NSCLC 107% | NCI-H460 lung 112% | HOP-92 NSCLC 95.8% | NCI-H522 lung 47.7% | A549/ATCC NSCLC 97.6% | 786-0 renal 88.9% | COLO 205 colon 112%

CCn1cc(C(=O)O)c(=O)c2cc(F)c(N3CCN(S(=O)(=O)c4c(C)cc(C)cc4C)CC3)cc21
inactive: NCI-H23 lung 77.7% | NCI-H226 lung 87.4% | NCI-H322M lung 83.5% | HOP-62 NSCLC 71.5% | NCI-H460 lung 82.8% | HOP-92 NSCLC 76.9% | NCI-H522 lung 86.5% | A549/ATCC NSCLC 78% | 786-0 renal 102% | COLO 205 colon 93.2%

CCCCCCCCCCCCNC(=S)N/N=C/c1ccc(Cl)c(Cl)c1
inactive: NCI-H23 lung 109% | NCI-H226 lung 106% | NCI-H322M lung 112% | HOP-62 NSCLC 105% | NCI-H460 lung 112% | HOP-92 NSCLC 122% | NCI-H522 lung 65.7% | A549/ATCC NSCLC 103% | 786-0 renal 106% | COLO 205 colon 106%

COc1ccc(/C=C/c2cc(N3CCOCC3)c3cc(F)c(F)cc3n2)cc1OC
active: NCI-H522 lung 7.5%
inactive: NCI-H23 lung 42.3% | NCI-H226 lung 34.8% | NCI-H322M lung 30% | HOP-62 NSCLC 63.9% | NCI-H460 lung 25.2% | HOP-92 NSCLC 49.7% | A549/ATCC NSCLC 44.6% | 786-0 renal 40.8% | COLO 205 colon 11.8%

Cc1nc2sccn2c1-c1csc(Nc2ccccc2Cl)n1
inactive: NCI-H23 lung 38.2% | NCI-H226 lung 57.7% | NCI-H322M lung 64.4% | HOP-62 NSCLC 54.2% | NCI-H460 lung 35.3% | HOP-92 NSCLC 60.9% | NCI-H522 lung 41.9% | A549/ATCC NSCLC 34.4% | 786-0 renal 55.3% | COLO 205 colon 41.6%

CCCOC(=O)C1(O)CCCC1
inactive: NCI-H23 lung 106% | NCI-H226 lung 92.9% | NCI-H322M lung 102% | HOP-62 NSCLC 109% | NCI-H460 lung 108% | HOP-92 NSCLC 89.8% | NCI-H522 lung 75% | A549/ATCC NSCLC 105% | 786-0 renal 105% | COLO 205 colon 118%

COc1ccc(/C=C/c2nc(N3CCOCC3)c3nc(Cl)c(Cl)cc3n2)cc1OC
inactive: NCI-H23 lung 99.7% | NCI-H226 lung 102% | NCI-H322M lung 145% | HOP-62 NSCLC 115% | NCI-H460 lung 106% | HOP-92 NSCLC 105% | NCI-H522 lung 83.1% | A549/ATCC NSCLC 96.5% | 786-0 renal 99.8% | COLO 205 colon 105%

CN(C)c1ncc(-c2ccc(C(F)(F)F)cc2)c(NC2CCCCCC2)n1
active: HOP-92 NSCLC -1.97%
inactive: NCI-H23 lung 58.5% | NCI-H226 lung 61.9% | NCI-H322M lung 95.4% | HOP-62 NSCLC 88.2% | NCI-H460 lung 55.4% | NCI-H522 lung 43.6% | A549/ATCC NSCLC 57.5% | 786-0 renal 67.2% | COLO 205 colon 50%

Cc1cc(N/C=c2\sc3ncnn3c2=O)no1
inactive: NCI-H23 lung 91.6% | NCI-H226 lung 108% | NCI-H322M lung 81.5% | HOP-62 NSCLC 103% | NCI-H460 lung 105% | HOP-92 NSCLC 92.2% | NCI-H522 lung 90.8% | A549/ATCC NSCLC 107% | 786-0 renal 100% | COLO 205 colon 112%

COc1ccc([N+](=O)[O-])c(/C=C/C(=O)c2ccccn2)c1
inactive: NCI-H23 lung 91.3% | NCI-H226 lung 84.2% | NCI-H322M lung 83.4% | HOP-62 NSCLC 78.5% | NCI-H460 lung 89.4% | HOP-92 NSCLC 66.9% | NCI-H522 lung 90.1% | A549/ATCC NSCLC 87.8% | 786-0 renal 93.4% | COLO 205 colon 89.1%

COc1ccc(NC(=S)/N=c2\oc3c(OC)cccc3cc2-c2cc3ccccc3[nH]2)cc1
active: HOP-92 NSCLC -9.96%
inactive: NCI-H23 lung 70.1% | NCI-H226 lung 58.8% | NCI-H322M lung 80.8% | HOP-62 NSCLC 37.6% | NCI-H460 lung 69.8% | NCI-H522 lung 86.3% | A549/ATCC NSCLC 85.2% | 786-0 renal 65% | COLO 205 colon 101%

CCC#CC[C@H]1C/C=C2/C(=O)C=C[C@@H]2C/C=C\CCCC(=O)O1
inactive: NCI-H23 lung 20.4% | NCI-H322M lung 45.4%
active: NCI-H226 lung -26.6% | HOP-62 NSCLC -3.46% | NCI-H460 lung -38.1% | HOP-92 NSCLC -5.7% | NCI-H522 lung -29% | A549/ATCC NSCLC 0.732% | 786-0 renal -37.9% | COLO 205 colon -22.7%

O=C(Cc1n[nH]c(=O)c2ccccc12)OCc1c(Cl)cccc1Cl
inactive: NCI-H23 lung 103% | NCI-H226 lung 77.5% | NCI-H322M lung 107% | HOP-62 NSCLC 69.1% | NCI-H460 lung 26.3% | HOP-92 NSCLC 88.2% | NCI-H522 lung 98.9% | A549/ATCC NSCLC 96.4% | 786-0 renal 81.6% | COLO 205 colon 112%

COc1cc(CCn2nnc3c(NCCCCO)ncnc32)cc(OC)c1
inactive: NCI-H23 lung 94.5% | NCI-H226 lung 99.3% | NCI-H322M lung 99.3% | HOP-62 NSCLC 113% | NCI-H460 lung 105% | HOP-92 NSCLC 83.8% | NCI-H522 lung 111% | A549/ATCC NSCLC 101% | 786-0 renal 105% | COLO 205 colon 109%

CC(C)(C)OC(=O)N[C@@H](Cc1ccccc1)C(=O)N(Cc1ccccc1)C1(C(=O)NCc2ccccc2)CCN(Cc2ccccc2)CC1
active: HOP-92 NSCLC -8.51%
inactive: NCI-H23 lung 49.3% | NCI-H226 lung 70% | NCI-H322M lung 64.3% | HOP-62 NSCLC 56.2% | NCI-H460 lung 26.6% | NCI-H522 lung 43.7% | A549/ATCC NSCLC 24.8% | 786-0 renal 51.7% | COLO 205 colon 16.3%

C[C@]12CC[C@@H]3c4cc(O)c(O)cc4CC[C@H]3[C@@H]1CC[C@@H]2O
active: NCI-H522 lung -8.58%
inactive: NCI-H23 lung 64.5% | NCI-H226 lung 97.8% | NCI-H322M lung 60.6% | HOP-62 NSCLC 44.4% | NCI-H460 lung 29.5% | HOP-92 NSCLC 18.1% | A549/ATCC NSCLC 43.3% | 786-0 renal 43% | COLO 205 colon 115%

COc1ccc(C(=O)/C=C/c2cc(C(=O)c3cc(OC)c(OC)c(OC)c3)ccc2OC)cc1
inactive: NCI-H23 lung 72.9% | NCI-H226 lung 90.7% | NCI-H322M lung 91.5% | HOP-62 NSCLC 100% | NCI-H460 lung 88.6% | HOP-92 NSCLC 70.5% | A549/ATCC NSCLC 85.3% | 786-0 renal 89.4% | COLO 205 colon 75.9%
active: NCI-H522 lung -0.114%

COc1cc2nc(SCc3cc(OC)c(OC)c(OC)c3)n(Cc3ccccc3)c(=O)c2cc1OC
active: NCI-H522 lung -33% | COLO 205 colon 7.38%
inactive: NCI-H23 lung 20.5% | NCI-H226 lung 49.7% | NCI-H322M lung 45.4% | HOP-62 NSCLC 41.4% | NCI-H460 lung 22.3% | HOP-92 NSCLC 62.7% | A549/ATCC NSCLC 36.9% | 786-0 renal 36.8%
